Measured values published in PubChem BioAssay (Tox21).
Results filed as inconclusive are left out. Active and inactive are the calls of the source. Calls follow the shape of the dose curve; as a rule, active = well fitted activation curve with a large enough effect in the signal ratio in the repeat runs, with a control signal flat (not every such curve was filed as active); inconclusive = weak or mixed curves; inactive = flat fitted curve, though single readings scatter; the % refers to the signal ratio.

experiment: qHTS assay for small molecule activators of the heat shock response signaling pathway (AID 743210); details: HeLa HSE-bla reporter, beta-lactamase ratio, 5 h; series mostly up to 62.6 µM
How it was run: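 Fluorescence from a cleaved B/G FRET substrate (2.5 h, room temp) reports HSE-driven beta-lactamase in HeLa cells treated 5 h at 37 C with DMSO-dissolved compounds.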

Structure (SMILES)	outcome
C(=NC1CCCCC1)=NC1CCCCC1	inactive
CCOP(=S)(OCC)Oc1nc(Cl)c(Cl)cc1Cl	inactive
NC(=O)C(Cl)(Cl)Cl	inactive
COP(=S)(Oc1cc(Cl)c(Br)cc1Cl)c1ccccc1 (centres undefined)	inactive
